A selection: hits, their analogues and other compounds. The true share with any hit is near 12%.
AMA1-RON2 inh = disrupts binding of P. falciparum AMA1 to RON2; AlphaScreen AMA1-biotinylated RON2 peptide binding; Potency, µM (titrated, usually from 58.2 µM), for inactives: top-dose activity change, negative = inhibition, actives largely listed as inhibitors; actives 0.2% (n = 360,000);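 note: 0% = vehicle wells and -100% = peptide control; nearly all actives have a fitted effect of over 45% in size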
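AMA1 (3D7) with his tag at 25 nM final met compounds first, then biotinylated RON2 peptide at 25 nM; detection used donor plus acceptor beads, 10 µg/mL apiece, read by AlphaScreen after 30 min at room temperature.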
SARS PLP yeast = blocks SARS-CoV papain-like protease in a yeast assay | AID 485353 | actives 0.19% (n = 330,000) | S. cerevisiae expressing SARS-CoV PLpro, growth rescue | Potency, µM (highest dose often 32.9 µM), for inactives: at the top dose activity, positive = growth rescue, usual class: activators; calls by dose curve; note: 0% is about no effect; nearly all actives have a fitted effect of over 55% in size
NS1 function inh = influenza NS1 inhibition; Potency, µM (highest dose often 46.1 µM), without a hit: top-dose activity, positive = more growth; actives 0.4% (n = 270,000); calls by dose curve; note: actives are rising curves; nearly all actives have a fitted effect of over 50% in size
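In this qHTS, NS1 from influenza A is expressed in budding yeast, where it slows growth. Cells are switched from glucose to 2% galactose medium (pH 6.0, -URA), treated with compound, and growth recovery is read at OD600.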
Pf growth 48h = inhibits P. falciparum growth in the first generation, 48 h; P. falciparum luciferase growth in erythrocytes, 48 h; Potency, µM (titrated, usually from 28.7 µM), inactives show at the highest dose activity change, negative = inhibition, actives largely listed as inhibitors; actives 5.9% (n = 310,000); AID 504832; note: % is set by controls: 0 for no effect and ±100 for the full control effect
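Luciferase-expressing P. falciparum in infected erythrocytes (2% hematocrit, 0.1% parasitemia final) in RPMI 1640/0.5% Albumax were exposed to compound for 48 hours at 37 C, 5% CO2; growth read as luminescence.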
HCV inhibitor = blocks hepatitis C virus | Huh7.5.1 HCVcc-Cre infection, luciferase reporter, 44 h | Potency, µM (doses to about 41.8 µM), for the others: at the top dose activity change, negative = inhibition, hits mostly inhibitors | actives 3.4% (n = 340,000); note: % is set by controls: 0 for no effect and ±100 for the full control effect
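Compounds are dispensed onto cells plated 4 h earlier at 1,000 per well, with HCVcc-Cre virus (about 0.5 moi) added next. Following 44 h of culture, luminescent signal is measured for 15 sec after 15 min with substrate at room temperature.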
Pf growth 96h = P. falciparum growth inhibition at 96 hour, primary screen for plastid delayed-death inhibitors; Potency, µM (titrated, usually from 28.7 µM), for inactives: at the highest dose activity change, negative = inhibition, most hits filed as inhibitors; actives 6.9% (n = 320,000); P. falciparum luciferase reporter growth, 96 h; note: % is set by controls: 0 for no effect and ±100 for the full control effect
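Readout is luminescence from an integrated firefly luciferase in P. falciparum. Red cells, 2% hematocrit and 0.05% parasitemia final, were cultured with compound through two parasite generations (96 hours) at 37 C, 5% CO2.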
* marks the source's active call; other numbers are inactive results; ? = inconclusive; . = no result given. Unless noted, calls come from the whole dose curve; as a rule, active = well fitted curve in the direction sought with a large enough effect; inconclusive = small, poorly fitted or top-dose-only effect, or another doubt; inactive = no such curve, though single readings can be large; an effect the other way counts as inactive or inconclusive. Potency is the fitted concentration of half-maximal effect.

SMILES | AMA1-RON2 inh | SARS PLP yeast | NS1 function inh | Pf growth 48h | HCV inhibitor | Pf growth 96h
COc1ccccc1N(CC(O)COc1ccccc1)S(=O)(=O)c1ccccc1 (stereo not drawn) | 10.5% | 16.6% | -20.3% | ? | 7.5% | ?
COc1cccc(CN(C)CC(O)COc2cc(Cl)ccc2Cl)c1 (stereo not drawn) | 0.9% | -0.8% | -0.6% | 10.4µM* | ? | ?
COc1ccc(C(=O)N2CCCC(N3CCN(c4ccccc4OC)CC3)C2)c(OC)n1 (stereo not drawn) | -7.9% | -4.8% | 0.2% | -1.6% | -15.4% | -12.5%
CC(O/N=C(\N)c1ccccc1)C(=O)Nc1cccc(C(F)(F)F)c1 (stereo not drawn) | -1.6% | -2.5% | . | . | ? | .
CCN(CC(=O)NCc1ccc(Cl)cc1)C(=O)c1cc2ccccc2o1 | -3.2% | -9.1% | 8.4% | -4.3% | -25.1% | -13.0%
O=C(CCc1ccncc1)NC1CCCc2c1cnn2-c1ccc(F)cc1F (stereo not drawn) | -7.9% | 3.7% | 3.4% | 14.6% | 12.6µM* | ?
CC1CN(CCCSc2ccc(Cl)cc2)CC(C)O1 (stereo not drawn) | -22.0% | 1.1% | -3.8% | 14.8% | 12.6µM* | ?
Cn1cccc1Cc1nnc(SCC(=O)N2CCN(c3ccccc3)CC2)n1-c1ccc(F)cc1 | -4.6% | 0.0% | 3.5% | ? | 7.3% | 1.47µM*
CCCCNC(=O)C1CCN(Cc2ccc(OCc3ccccc3)c(OC)c2)CC1 | 4.4% | 2.7% | 22.5% | 72.4% | ? | -19.9%
Cc1ccc(-c2c(NC(=O)C(C)C)n(C)c3ccccc3c2=O)cc1 | 11.2% | 1.2% | 5.6% | 28.2% | 3.16µM* | 28.6%
Cc1cc(N2CCOCC2)nc(NCc2ccccc2)n1 | -7.9% | 2.2% | -17.6% | . | 12.6µM* | 8.4%
COc1ccc(S(=O)(=O)NN(C)C)cc1N(C)S(=O)(=O)c1ccc(Cl)cc1 | 12.7% | -3.1% | 6.3% | 12.4% | 5.2% | 0.0%
O=C(O)c1cccc(N2C(=O)C3C4C=CC(C4=C(c4ccccc4)c4ccccc4)C3C2=O)c1 (stereo not drawn) | 15.5% | -0.9% | 8.4% | ? | 14.2% | 22.5%
CCOC(=O)N1CCC(N2C(=O)c3ccccc3C2Nc2ccccc2)CC1 (stereo not drawn) | -4.7% | -6.7% | 5.8% | . | -9.9% | ?
COc1ccc(C(=O)CN2C(=O)NC3(CCCc4ccccc43)C2=O)cc1 (stereo not drawn) | -14.2% | . | . | ? | -10.7% | 10.4µM*
O=C(Cn1nnc2ccccc21)NNC(=O)c1ccccc1 | 104.9% | 0.7% | -0.6% | 60.0% | -4.7% | 65.6%
CCC1(c2ccc(OC)cc2)NC(=O)N(CC(=O)c2ccc3c(c2)OCCO3)C1=O (stereo not drawn) | 1.6% | 1.0% | . | ? | ? | ?
Clc1ccc(Nc2c3c(nc4ncnn24)CCC3)cc1 | 95.8% | -3.4% | 2.2% | ? | -8.6% | ?
Cc1ccc(N=C2NC(=O)CS2)cc1C | -5.1% | 4.1% | -9.8% | -16.9% | 13.5% | 10.1%
O=[N+]([O-])c1nn(-c2ccc3c(c2)OCCO3)n(O)c1=NC1CCCC1 | -4.5% | 15.0% | -2.5% | . | 2.82µM* | 0.5%
CC(Cc1ccccc1Sc1ccccc1)N(C)C (stereo not drawn) | 4.0% | 1.0% | 2.1% | ? | 9.8% | ?
CC1(C(=O)NCc2ccccc2)CN(S(C)(=O)=O)CC(=O)N1CCCn1ccnc1 (stereo not drawn) | -12.5% | . | . | . | . | .
CCc1nonc1NC(=O)c1oc2ccccc2c1C | -0.7% | -0.5% | -15.3% | 9.28µM* | -25.0% | ?
COC(=O)c1cccc(NC(=O)CCNC(=O)c2ccco2)c1 | 6.6% | -0.5% | -1.3% | 4.6% | ? | -1.3%
COc1ccc(NC(=S)Nc2cccc(C(C)=O)c2)cc1OC | 7.1% | -0.2% | 5.0% | -0.6% | 1.0% | 11.7µM*
SMILES | AMA1-RON2 inh | SARS PLP yeast | NS1 function inh | Pf growth 48h | HCV inhibitor | Pf growth 96h
CC/C(C)=N\N=C\c1c(O)n(CC)c2cc(C3=NNC(=O)CC3)ccc12 | -4.9% | 7.2% | ? | ? | -11.8% | 10.4µM*
COc1ccc(C(=O)C(CN2CCOCC2)c2ccccc2)cc1F (stereo not drawn) | 0.0% | -37.8% | -234.7% | 7.0% | ? | -20.6%
COc1cc(-c2nnc(SCC(=O)NC3CCCC3)n2C)cc(OC)c1O | 5.3% | 2.5% | 1.2% | 3.2% | 6.2% | ?
CCc1nonc1NC(=O)c1oc2ccc(C)cc2c1C | 0.3% | -1.3% | 0.1% | 66.9% | -3.8% | ?
COCCN(CCOc1cc(C)cc(C)c1)Cc1ccc(Cl)cc1 | 13.3% | -0.8% | -6.5% | ? | 5.9% | ?
Cc1ccsc1CN(C)C(=O)CN1C(=O)NC2(CCCc3ccccc32)C1=O (stereo not drawn) | -5.4% | 9.3% | . | ? | 5.8% | 11.7µM*
COc1ccc(C(=O)N2CCCC(N3CCN(c4ccccc4F)CC3)C2)c(OC)n1 (stereo not drawn) | 2.6% | 0.5% | -17.8% | -2.6% | ? | 13.1µM*
Cn1c(CN2CCCC(C(=O)c3ccc4c(c3)OCO4)C2)nc2ccccc21 (stereo not drawn) | 47.2% | 0.5% | 3.8% | ? | -17.0% | 9.28µM*
CCC(Sc1nc2n[nH]c(C)c2c(=N)n1-c1ccc(C)c(Cl)c1)C(=O)N1CCOCC1 (stereo not drawn) | 1.2% | -0.1% | -35.6% | 13.1µM* | ? | 22.9%
CCn1c(O)c(/C=N/N=C/c2ccc(OC)cc2)c2cc(C3=NNC(=O)CC3)ccc21 | -19.3% | 1.0% | -2.3% | -0.2% | ? | 5.1%
CSc1ccc(CN2CCC(n3nccc3NC(=O)c3ccccc3C)CC2)cc1 | -18.9% | 25.9% | 1.8% | -26.2% | ? | 22.6%
Cc1cc(Br)cn2c(Cc3cccc(F)c3)c(C3CCCCC3)nc12 | -13.0% | . | . | . | . | .
CC(C)c1ccc(NC(=O)C2CCCCN2S(=O)(=O)c2ccccc2)cc1 (stereo not drawn) | -0.4% | 5.5% | . | ? | 22.4µM* | ?
NC(=O)c1ccc(OCC(O)CN2CC=C(c3ccc(F)cc3)CC2)cc1 (stereo not drawn) | . | . | 11.4% | . | . | .
COc1ccc(C(O)C(CN2CCOCC2)c2ccccc2)cc1F (stereo not drawn) | -4.2% | 5.4% | -8.2% | 6.57µM* | 0.2% | ?
CC(Cc1ccccc1Sc1ccc(O)cc1)N(C)C (stereo not drawn) | -7.7% | 0.2% | 2.2% | 13.1µM* | ? | .
CCOCCCNC(=S)Nc1ccc2nc(N3CCOCC3)cc(C)c2c1 | 2.4% | 0.8% | 2.9% | -25.2% | -17.3% | 14.7µM*
CC(c1ccccc1)N(CCC(c1ccccc1)C1CCOC(C)(C)C1)C(=O)c1ccco1 (stereo not drawn) | -22.8% | -7.7% | -12.0% | 11.7µM* | 3.8% | -4.9%
FC(F)(F)c1ccc(Cl)c(NC(=S)N/N=C/c2ccccc2Cl)c1 | 85.4% | -2.8% | 0.5% | ? | 4.1% | 1.47µM*

Source: PubChem BioAssay (National Center for Advancing Translational Sciences (NCATS))
